Experimental data reported in paper PMC5540273 (PLoS ONE, 2017).

How the values were obtained:
Settings in all cases: concentration: 1 μM, replicates: in singlicate; n = 1
AAK1 = system: AAK1
ABL1-nonphosphorylated = system: ABL1-nonphosphorylated
ABL1-phosphorylated = system: ABL1-phosphorylated
ABL2 = system: ABL2
ACVR1B = system: ACVR1B
ACVR1 = system: ACVR1
ACVR2A = system: ACVR2A
ACVR2B = system: ACVR2B
ACVRL1 = system: ACVRL1
ADCK3 = system: T1, ADCK3
T1 construct: gene CABC1

ADCK4 = system: ADCK4
AKT1 = system: AKT1
AKT2 = system: AKT2
AKT3 = system: AKT3
ALK = system: ALK
AMPK-alpha1 = system: T2, AMPK-alpha1
T2 construct: gene PRKAA1

AMPK-alpha2 = system: T3, AMPK-alpha2
T3 construct: gene PRKAA2

ANKK1 = system: ANKK1
ARK5 = system: T4, ARK5
T4 construct: gene NUAK1

ASK1 = system: T5, ASK1
T5 construct: gene MAP3K5
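Also: KINOMEscan kinase panel screen.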

SMILES | %Inh (AAK1) | %Inh (ABL1-nonphosphorylated) | %Inh (ABL1-phosphorylated) | %Inh (ABL2) | %Inh (ACVR1B) | %Inh (ACVR1) | %Inh (ACVR2A) | %Inh (ACVR2B) | %Inh (ACVRL1) | %Inh (ADCK3) | %Inh (ADCK4) | %Inh (AKT1) | %Inh (AKT2) | %Inh (AKT3) | %Inh (ALK) | %Inh (AMPK-alpha1) | %Inh (AMPK-alpha2) | %Inh (ANKK1) | %Inh (ARK5) | %Inh (ASK1)
CNc1nccc(-c2ccc3c(N)n[nH]c3c2)n1 [GSK2206003] | 74% | 7% | 3% | 20% | 10% | 7% | 8% | 67% | 0% | 1% | 26% | 0% | 0% | 0% | 33% | 0% | 0% | 33% | 0% | 0%
O=C(O)C(F)(F)F.O=c1[nH]ccc2nc(N[C@@H]3CCNC3)nc(Nc3ccc4c(c3)S(=O)(=O)CC4)c12 [GSK2181306] | 87% | 53% | 66% | 26% | 0% | 15% | 0% | 3% | 0% | 14% | 15% | 0% | 0% | 47% | 86% | 89% | 81% | 97.4% | 99.9% | 0%
O=C(Nc1c(F)cccc1F)c1cc(C(=O)c2ccccc2F)c[nH]1 [GSK1326180] | 0% | 0% | 0% | 0% | 20% | 0% | 0% | 0% | 9% | 11% | 20% | 0% | 0% | 0% | 33% | 0% | 0% | 2% | 0% | 8%
Fc1cc(Cl)ccc1Nc1ccnc2cc(-c3ccc(CN4CCOCC4)o3)ccc12 [GW560109] | 0% | 99.5% | 99.8% | 96.4% | 0% | 86% | 22% | 88% | 65% | 0% | 13% | 0% | 0% | 19% | 62% | 0% | 21% | 16% | 4% | 16%
CCn1c(-c2nonc2N)nc2c(-c3ccccc3)ncc(OCCCN)c21.O=C(O)C(F)(F)F.O=C(O)C(F)(F)F [GSK260205] | 14% | 0% | 9% | 16% | 61% | 38% | 0% | 0% | 0% | 46% | 26% | 72% | 75% | 74% | 25% | 0% | 0% | 0% | 0% | 0%
O=C(Nc1n[nH]c2nc(-c3cccc(O)c3)ccc12)C1CC1 [SB-711805] | 33% | 94.2% | 88% | 27% | 13% | 32% | 43% | 74% | 0% | 0% | 0% | 0% | 0% | 4% | 0% | 0% | 0% | 0% | 0% | 0%
CN(C)c1ncnc2nc[nH]c12 [SKF-31736] | 30% | 38% | 27% | 0% | 0% | 1% | 0% | 0% | 0% | 0% | 19% | 0% | 0% | 0% | 0% | 0% | 0% | 0% | 0% | 0%
COC(=O)Nc1nc2ccc(Oc3ccc(NC(=O)Nc4cc(C(F)(F)F)ccc4F)cc3)cc2[nH]1.Cl [GW654607] | 17% | 99.4% | 57% | 94% | 0% | 0% | 0% | 0% | 0% | 1% | 54% | 0% | 100% | 0% | 18% | 19% | 15% | 13% | 9% | 12%
CSc1ccc(NC2=C(c3ccc(Cl)cc3)C(=O)NC2=O)cc1 [SB-317658] | 0% | 0% | 0% | 0% | 13% | 0% | 15% | 0% | 23% | 1% | 0% | 9% | 8% | 10% | 0% | 23% | 30% | 3% | 0% | 0%
CN(c1ccc(NC(=O)Nc2cccc(Cl)c2)cc1)c1ccnc(N)n1.Cl [GW830707] | 0% | 0% | 0% | 3% | 4% | 0% | 0% | 0% | 9% | 0% | 6% | 23% | 3% | 12% | 0% | 0% | 18% | 0% | 0% | 2%
